Screening results deposited in PubChem by National Center for Advancing Translational Sciences (NCATS).
ClpP mod: qHTS Assay for Activators of ClpP | purified B. subtilis ClpP, FRET peptide cleavage, 20 min | Potency, µM (top dose mostly 57.5 µM), for the others: at the highest dose activity change, negative = active | 340,000 compounds, 1.9% hits | ATP-dependent Clp protease proteolytic subunit (Bacillus subtilis (strain 168)), P80244; active = well fitted falling curve with a large enough effect; inconclusive = small, poorly fitted or top-dose-only effect; inactive = no such curve, though single readings can be large or run the other way; note: potency is the fitted concentration of half-maximal effect; the source files actives as falling curves though it sought activators and does not explain the sign; nearly all actives have a fitted effect of over 65% in size
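Purified B. subtilis ClpP, 10 microg/mL final in Tris/HCl pH8 with KCl, BSA, glycerol and Tween-20, cleaved an Abz/nitrotyrosine-quenched decapeptide. Fluorescence (ex 320, em 430) was read at 0 and 20 min at room temperature. Delta was normalized to 5.8 microM ADEP and DMSO/no-enzyme controls.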
mIDH1 inhibitor: blocks human mutant IDH1 R132H enzyme. IDH1-R132H enzyme, NADPH consumption, diaphorase/resazurin fluorescence. 390,000 compounds, 0.093% hits. Potency, µM (highest dose often 76.6 µM), for inactives: top-dose activity change, negative = inhibition, usual class: inhibitors. O75874; note: potency is the fitted concentration of half-maximal effect; % is set by controls: 0 for no effect and ±100 for the full control effect; nearly all actives have a fitted effect of over 65% in size
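IDH1-R132H (0.5 ug/mL) preincubated 30 min with compound, then NADPH (0.016 mM) and alpha-KG (2 mM) added; 80 min at RT, pH 7.5. Remaining NADPH coupled via diaphorase/resazurin to fluorescence (540/590 nm); concentration-response curves normalized to no-enzyme control.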
S-ASM inh: human S-ASM enzyme inhibition; Potency, µM (titrated, usually from 57.5 µM), for the others: at the highest dose activity change, negative = inhibition, most hits filed as inhibitors; placental ASM, HMU-PC fluorogenic substrate, 60 min; 340,000 compounds, 0.006% hits; P17405; note: potency is the fitted concentration of half-maximal effect
Target sequence (P17405 47-631 limits assumed): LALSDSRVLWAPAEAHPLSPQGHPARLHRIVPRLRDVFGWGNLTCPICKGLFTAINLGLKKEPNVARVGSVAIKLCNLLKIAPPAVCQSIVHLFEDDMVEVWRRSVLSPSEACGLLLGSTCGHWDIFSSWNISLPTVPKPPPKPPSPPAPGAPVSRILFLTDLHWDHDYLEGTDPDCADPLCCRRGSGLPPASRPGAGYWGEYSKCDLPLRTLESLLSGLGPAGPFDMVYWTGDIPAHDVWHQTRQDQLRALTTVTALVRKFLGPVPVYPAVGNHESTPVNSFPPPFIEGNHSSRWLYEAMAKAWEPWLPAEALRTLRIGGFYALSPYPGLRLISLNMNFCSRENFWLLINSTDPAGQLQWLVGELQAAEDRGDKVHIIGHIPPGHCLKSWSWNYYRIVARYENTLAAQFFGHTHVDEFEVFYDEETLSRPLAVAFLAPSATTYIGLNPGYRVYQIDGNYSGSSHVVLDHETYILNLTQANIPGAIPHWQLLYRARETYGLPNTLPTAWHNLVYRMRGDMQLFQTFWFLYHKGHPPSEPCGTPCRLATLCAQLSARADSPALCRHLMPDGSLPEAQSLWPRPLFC
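HMU-PC0 cleavage (9 uM final) by human placental ASM, 60 min at 37 °C following 10 min compound exposure at RT; stopped at pH 10, fluorescence Ex 386/Em 447 nm.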
RGS4 inh: human RGS4 inhibition. AID 504845. 390,000 compounds, 0.039% hits. Potency, µM (doses to about 114 µM), for inactives: top-dose activity change, negative = inhibition, hits mostly inhibitors. Transcreener GDP fluorescence polarization, RGS4-accelerated GTP hydrolysis; note: potency is the fitted concentration of half-maximal effect; % is set by controls: 0 for no effect and ±100 for the full control effect; nearly all actives have a fitted effect of over 75% in size
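MLSMR compounds (23 nl, pin-transferred) preincubated 10 min at room temperature with a 500nM (2x) first reagent, then RGS4 at 900nM (2x) plus Transcreener GDP mix added; fluorescence polarization (620/688 nm) read before and after 90 min at 30 °C.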
LDHA inh: LDHA (human) enzyme inhibition; activity change, % (values are at about 110 or 230 µM); purified LDHA, NADH/diaphorase-resazurin fluorescence; hits give low values; 480,000 compounds, 0.15% hits; P00338; in the data active = activity change below about -30%; inconclusive = mostly about -25% to -30%;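 note: plate controls were DMSO wells for no effect and wells without enzyme for full effect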
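Enzyme activity of human lactate dehydrogenase 5 (2 nM; 0.06 mM NADH, 0.2 mM pyruvate, 5 min, RT) is measured via a resazurin/diaphorase fluorescence readout of residual NADH.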
Mito fusion act: blocks mitochondrial division or promotes mitochondrial fusion; 320,000 compounds, 0.23% hits; AID 485298; Potency, µM (titrated, usually from 46.1 µM), for the others: top-dose growth rescue (activation), usual class: activators; S. cerevisiae fusion-defective mutant growth rescue, CellTiterGlo 48 h; note: potency is the fitted concentration of half-maximal effect; % of control where 0% means no effect; nearly all actives have a fitted effect of over 45% in size
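Yeast fusion mutant, YPEG (non-fermentable carbon), compound, 48 h at 37C non-permissive; CellTiterGlo added, 10 min RT, luminescence read. Rescued growth = division inhibition.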
* hit, by the source's call; ? = inconclusive; . = no result shown; ! = a repeat was not active; [ ] = remark or other dose. Many of the other results were omitted from the sample, so hits are more common in it than they were. Unless noted, calls come from the whole dose curve; as a rule, active = well fitted curve in the direction sought with a large enough effect; inconclusive = small, poorly fitted or top-dose-only effect, or another doubt; inactive = no such curve, though single readings can be large; an effect the other way counts as inactive or inconclusive.

SMILES	ClpP mod	mIDH1 inhibitor	S-ASM inh	RGS4 inh	LDHA inh	Mito fusion act
COc1ccc(-c2c(NC(=O)C(C)C)n(C)c3ccccc3c2=O)cc1	28µM*	-1%	6%	1%	1	2%
CCCC(c1nnnn1CCc1ccccc1)N1CCN(C2CCCC2)CC1 (stereo not given)	0.79µM*	14%	6%	-1%	-5	-4%
Cc1cccc(N2CCN(S(=O)(=O)c3ccc4c(c3)NC(=O)C(C)S4)CC2)c1C (stereo not given)	-1%	-2%	-5%	-5%[56.9 µM]	-1	11µM*
Nc1nc(NCCCN2CCOCC2)nc(Nc2cccc(F)c2)c1[N+](=O)[O-]	.	0%	-3%	-14%	2	-19%
O=C(O)CCc1ccc(-c2ccccc2)n1Cc1ccco1	28µM*	-3%	19%	-12%	-6	-3%
Cc1cc(C)cc(N(CCC#N)C(=O)CN(C)CC(=O)Nc2ccccc2Cl)c1	.	.	.	.	1	.
Cc1cc2[nH]c3ccccc3c2c(C)n1	28µM*	2%	8%	4%	1	3%
Cc1ccc(S(=O)(=O)Nc2ccc(S(=O)(=O)Nc3cc(C)nc(C)n3)cc2)cc1	1%	5%	-2%	17%	3	-16%
Cc1nc2nc(NCc3ccc(Cl)cc3)[nH]n2c(=O)c1C	.	.	.	.	-20	.
Cc1cc(NC(=O)CSc2nc(-c3ccco3)cc(C(F)(F)F)n2)no1	25µM*	1%	3%	-16%	-5	-1%
Cc1cccc(C(=O)N[C@H](C(=O)Nc2ccc(S(=O)(=O)NC3=NCCCCC3)cc2)C(C)C)c1	35µM*	0%	1%	-14%	-11	5%
CCNC(=O)CN1CCN(C(=O)CCc2ncc(-c3ccc(Cl)cc3)o2)CC1	.	.	.	.	3	.
CCc1cc(=O)[nH]c(-n2nc(C)cc2NC(=O)c2cccc3ccccc23)n1	.	.	.	.	-15	.
COc1cc(OC)c(-c2c3cc(O)c(=O)cc-3oc3cc(O)c(O)cc23)cc1OC	-5%	12µM*	1%	?	30	-12%
CCOCCCNCc1ccc(C(C)C)cc1	.	.	.	.	-1	.
CCn1c(C)[n+](CCOCC[n+]2c(C)n(CC)c3cc(Cl)c(Cl)cc32)c2cc(Cl)c(Cl)cc21	-1%	0%	2%	-15%	-43*	-4%
Fc1ccc(/C=N/N=C/c2ccc(F)cc2)cc1	.	.	.	.	-3	.
COc1ccc(-c2c(NC(=O)C(C)C)oc3ccccc3c2=O)cc1	.	.	.	.	0	.
C=CCn1c2ccccc2n2nc(C)c(=O)nc12	22µM*	6%	0%	6%	0	-3%
COc1cc2cc(CN(CCc3cccc(C)c3)C(=S)NCCCN(C)C)c(=O)[nH]c2cc1OC	28µM*	8%	15%	-9%	-3	-1%
COc1cc(/C=C/C(=O)NCc2ccccn2)cc(OC)c1OC	25µM*	3%	2%	6%	-7	-1%
OC(CN1CCN(c2ccc(F)cc2)CC1)c1ccc(Cl)cc1 (stereo not given)	.	-4%	-3%	-7%	-11	-16%
CC(C)c1nc2sc3c(SCC(=O)NCc4ccco4)ncnc3c2c2c1CCC2	25µM*	-9%	-6%	?	0	14%
O=C(CSc1nnc(-c2ccco2)n1-c1ccccc1)NCC1CCCO1 (stereo not given)	32µM*	8%	3%	-6%	-1	-1%
Cc1oc2c(CN(C)C)c(O)ccc2c(=O)c1-c1cscn1	25µM*	3%	41%	15%	-2	2%
SMILES	ClpP mod	mIDH1 inhibitor	S-ASM inh	RGS4 inh	LDHA inh	Mito fusion act
COc1ccc(-c2nc(CCNC(=O)c3ccccc3)cs2)cc1OC	25µM*	9%	.	4%	-7	.
CCc1ccc(-c2cc(C(=O)N3N=C(C(F)F)CC3(O)C(F)F)c3ccccc3n2)cc1 (stereo not given)	22µM*	-4%	-16%	13%	3	-23%
CCOC(=O)c1cnn(-c2nc(-c3ccc(F)cc3)cs2)c1C(F)(F)F	32µM*	4%	-1%	-11%	1	-3%
Cc1cc(NC(=O)CCSc2nc(-c3ccco3)cc(C(F)(F)F)n2)no1	-9%	7%	1%	2%	-6	-5%
NC(=O)c1ccccc1OCc1ccc(C(F)(F)F)cc1	.	.	.	.	-10	.
COc1cccc(NC(=O)c2cn(C3CCCCC3)c(=O)c3c2c2ccccc2n3C)c1	32µM*	-18%	.	4%	-6	.
Cc1ccc(C(=O)NC(NCC2CCCO2)C(Cl)(Cl)Cl)cc1 (stereo not given)	-3%	2%	5%	13%	-7	7%
COC(=O)c1cc2c(ccn2-c2ccc(F)cc2)n1Cc1ccc(C#N)cc1	1%	6%	-12%	-7%	1	?
Cc1cccc(-c2cc3nc4c(c(NCc5ccco5)n3n2)CCCC4)c1	28µM*	13%	-24%	-1%	-1	-11%
O=C(O)CSc1nc(-c2ccc(Cl)cc2)nc2c1oc1ccccc12	-10%	4%	25%	-31%	-4	8.9µM*
COc1ccccc1N1CCN(CCN2C(=O)C3CCCCN3C2=O)CC1 (stereo not given)	32µM*	3%	0%	-40%	-3	-2%
CCC(C)(C)C1CCC2(CC1)NC(=S)N(CCC(C)C)N2 (stereo not given)	.	.	.	.	-1	.
CN(C(=O)c1cccs1)c1ccccc1C(=O)O	20µM*	-3%	12%	5%	-8	-6%
Cc1ccccc1OCCC(=O)OCC(=O)c1c(N)n(CC(C)C)c(=O)n(C)c1=O	28µM*	0%	.	-39%	-8	.
COc1ccccc1-n1c(=O)n(C)c2c(C(N)=O)nc(-c3cccc(OC)c3OC)nc21	0%	10%	.	-17%	5	.
CCc1ccccc1Oc1nc2cc(-c3cccc(OC)c3)sc2c(=O)n1C	13µM*	.	.	.	0	.
Cc1cccc(Nc2nc(NCCCN3CCOCC3)nc(N)c2[N+](=O)[O-])c1	20µM*	2%	-6%	4%	-2	0%
CCOc1cc(/C=N/NC(=O)CNc2cccc(C)c2)ccc1OC(=O)c1ccccc1	10µM*	1%	-15%	-2%	-1	1%
COCCNC(=O)c1cnc2sc(N3CCCCC3)nn2c1=O	4%	23%	.	-1%	-5	.
CC(C)(C)c1ccc(C(=O)NC(=O)COC(=O)c2ccc(Br)o2)cc1	32µM*	-8%	4%	-14%	-12	.
COc1ccccc1C=CC(=O)C=Cc1ccccc1OC	28µM*	4%	7%	-48%	-1	.
CCCc1cc(C(=O)O)c2ccccc2n1	-2%	8%	-1%	6%	-5	-3%
CC1(C)C(=O)NC(=O)C(C#N)C1c1ccccc1 (stereo not given)	.	.	.	.	5	.
COc1cc(/C=C/c2nc(C#N)c(NCCCN(C)C)o2)cc(OC)c1OC	.	.	.	.	-5	.
